This note sets out measurements from the supplement of paper PMC6555819.

The subject of the first test is RARg homodimer (NR concentration 270 nM). The test is described as follows: PBM binding z-score (relative to random genomic background probes); higher = stronger binding; sequences stand for … in GC…GCGATTGACAGCGTAGAATGAAGG
The procedure, abridged: (§1)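 On custom Agilent 4×180K arrays, double-stranded probes with 34-nt variable regions carried direct-repeat seeds, single-nucleotide variants, half-site ablations or random human genomic background. Ligand-free nuclear receptor dimers were applied for 1 h, and binding was read with antibodies against each partner (one per run). Binding z-scores come from regression-normalized fluorescence, with the random background probes as reference.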
Take TCTATTAGTTGATTAGGGCATCCGAAACAGCGGA: the PBM binding z-score turned out to be 0.418.
Consider ACTATTTGTTGACTTAGGGCAACCGATACGACGC, for which the PBM binding z-score worked out at 1.08.
In turn, ACTAGCAGGCCAAGGGTCACTTAAGATTAGTCCG registered a PBM binding z-score of 4.04.
On to GATACAGGGTCAAGGCCAGACTACGCGTATTGAT, for which the PBM binding z-score came to 5.17.
On the same count and under the same terms, the result for TCAATGAGGTTAAAGATCAGGGAACGTGGCGTCG reads 1.32; that for GATACAGGGTCAACGCCAGAGTACGCGTATTGAT, 6.23.
On to CGTCCAAGTTCAGCAGGTCAGTGAAAGCGACGTG, for which the PBM binding z-score was determined as 3.65.
TGAATGAGGTTATAAGATCAGGGAACGTTGCAAA came in with a PBM binding z-score of 0.836.
The same measure, in the same setting: next, ACTATTAGTTGACTTAGGGAAACCGATACGACGC: 0.385; AGTACAGGGTCACTAGGCCAGAGTAGGTACGAAT: 5.26.
Sequence GGGACGAGGGCAAGTTGATAGCAGAGTTTGATGG returned a PBM binding z-score of 2.46.
As to TGAATGAGGTTAAAGATCAGGGCACGTGGCGTCG, the PBM binding z-score was 1.59.
As for ACTCGGAGGACAAAGGGCAGAGCTACGCCAGTGA, the PBM binding z-score was determined as 1.91.
Sequence TCATATAGGTAATACAGGTGAAGGTCGGCATCTA gave a PBM binding z-score of 0.974.
The same measure, in the same setting: the result for TATAGCAGGCCAGAGGGTCACTCAAGAGGTACGG reads 2.09; that for TCTATTAGATGAAGGGCAACCGACGAGTCCGTTT, 0.672; that for CCTACTGGGCCTCGAAAGGTCATTGATTCAGTGA, 3.27.
With TCTAGTAGATCAATAGAGGTTAAGAAAGTGCGCT, the PBM binding z-score was found to be 0.2.
The same measure, in the same setting: the result for AGTCAAAGTTCACTAAGTAACGTAAGATTCAGCT reads 5.16.
In turn, AGAACTAGGGCAATGAGTTGATAGCACGGGTGGC displayed a PBM binding z-score of 0.889.
With TCAAGCAGGCCAGAGGGTCACTCAAGAGGTACGG, the PBM binding z-score came out at 2.21.
TCTATTAGTCGAAGGGCAACCGACGAGTCCGTTT had a PBM binding z-score of 0.638.
The sequence CGTCAAAGTACAACTAAGGTAACGTAAAGCACGC registered a PBM binding z-score of 1.21.
In turn, GCTCGGAGGACAAGGTCAGAGATTTGTCCGTAGA returned a PBM binding z-score of 3.13.
Still for that read-out and setting: next, ATCTCTAGGAAACAAGTTCAGTGAAAGAGAGGAC: 0.918; CCGACTGGGGCAGAACGGTTACCATACCATCCGG: 0.284; GCTCGGAGGACAAGGTCAGAGCATTGTCCGTAGA: 3.72.
Consider GCAACGAGGGCAAGTTGATAGCAGAGTTTGATGG, for which the PBM binding z-score is 1.77.
Consider TCTATTAGTTGATTAGGCCAACCGAAACAGCGGA, for which the PBM binding z-score came to 0.554.
For the sequence TCATATAGGTAGACAGGTGAAAGTCCGTAAGTTA, the PBM binding z-score was 0.361.
Same read-out and setting: the result for TCTCGGAGGACACGAAGGTCAGAACTTTCCAGAG reads 3.24; that for TCCGACAGGTGAAGGTAACTCAGGTACGCAGTCG, 0.374.
GCTTGTAGATCATGGTTAAGAAAGACTAAGCTAA yielded a PBM binding z-score of -0.267.
The sequence CCGACTGGGGCAGGGTTACCATAACGCACAGCCA came in with a PBM binding z-score of 0.718.
The same measure, in the same setting: the result for GCTTGTAGATCAAGGGTAAGAAAGACTAAGCTAA reads -0.393; that for TTACCAAGGTGAGCTGAGGTCGTTGAACCAACTC, 0.931.
The sequence CTACCAAGGTGAACAAGGGCGTTGATTACTATTC showed a PBM binding z-score of 0.99.
On to TATAGTTGGTCAAAGGTCACACACTCGAAATGCG, for which the PBM binding z-score was determined as 6.33.
Same read-out and setting: the result for CAAACTAGGTTAAAGGTCAAAGTCGAGCCAACCA reads 5.43.
AGAACGAGGGCACGCTGAGTTCATAGCAGAGTAG gave a PBM binding z-score of 3.34.

The test system of a further test is RXRa DBDmut IVT, anti-RXR (DBD mutation: RXRa K156A/R161A, NR concentration 90 nM). The description is as above. The procedure, abridged: as §1
For the sequence TCTATTAGTTGATTAGGGCATCCGAAACAGCGGA, the PBM binding z-score was found to be 1.08.
Regarding ACTATTTGTTGACTTAGGGCAACCGATACGACGC, the PBM binding z-score worked out at 0.742.
For the sequence ACTAGCAGGCCAAGGGTCACTTAAGATTAGTCCG, the PBM binding z-score was determined as 0.5.
As to GATACAGGGTCAAGGCCAGACTACGCGTATTGAT, the PBM binding z-score amounted to 2.76.
The sequence TCAATGAGGTTAAAGATCAGGGAACGTGGCGTCG came in with a PBM binding z-score of 1.88.
The same measure, in the same setting: next, GATACAGGGTCAACGCCAGAGTACGCGTATTGAT: 2.6.
As to CGTCCAAGTTCAGCAGGTCAGTGAAAGCGACGTG, the PBM binding z-score came out at 3.67.
TGAATGAGGTTATAAGATCAGGGAACGTTGCAAA displayed a PBM binding z-score of 0.756.
Consider ACTATTAGTTGACTTAGGGAAACCGATACGACGC, for which the PBM binding z-score came to 0.822.
In turn, AGTACAGGGTCACTAGGCCAGAGTAGGTACGAAT gave a PBM binding z-score of 2.61.
GGGACGAGGGCAAGTTGATAGCAGAGTTTGATGG: the PBM binding z-score was determined as 2.62.
As to TGAATGAGGTTAAAGATCAGGGCACGTGGCGTCG, the PBM binding z-score turned out to be 0.869.
The same measure, in the same setting: next, ACTCGGAGGACAAAGGGCAGAGCTACGCCAGTGA: 0.468; TCATATAGGTAATACAGGTGAAGGTCGGCATCTA: 1.69; TATAGCAGGCCAGAGGGTCACTCAAGAGGTACGG: -1.
As for TCTATTAGATGAAGGGCAACCGACGAGTCCGTTT, the PBM binding z-score worked out at 1.4.
On the same count and under the same terms, the result for CCTACTGGGCCTCGAAAGGTCATTGATTCAGTGA reads 0.125.
For TCTAGTAGATCAATAGAGGTTAAGAAAGTGCGCT, the PBM binding z-score turned out to be 0.439.
AGTCAAAGTTCACTAAGTAACGTAAGATTCAGCT: the PBM binding z-score was 4.1.
Still for that read-out and setting: the result for AGAACTAGGGCAATGAGTTGATAGCACGGGTGGC reads 0.324.
Same read-out and setting: the result for TCAAGCAGGCCAGAGGGTCACTCAAGAGGTACGG reads 0.592.
Consider TCTATTAGTCGAAGGGCAACCGACGAGTCCGTTT, for which the PBM binding z-score amounted to 1.56.
In turn, CGTCAAAGTACAACTAAGGTAACGTAAAGCACGC returned a PBM binding z-score of 0.971.
In turn, GCTCGGAGGACAAGGTCAGAGATTTGTCCGTAGA displayed a PBM binding z-score of 0.212.
With ATCTCTAGGAAACAAGTTCAGTGAAAGAGAGGAC, the PBM binding z-score is 0.688.
CCGACTGGGGCAGAACGGTTACCATACCATCCGG had a PBM binding z-score of -1.04.
Same read-out and setting: next, GCTCGGAGGACAAGGTCAGAGCATTGTCCGTAGA: 0.0327; GCAACGAGGGCAAGTTGATAGCAGAGTTTGATGG: 2.2; TCTATTAGTTGATTAGGCCAACCGAAACAGCGGA: 1.35.
For the sequence TCATATAGGTAGACAGGTGAAAGTCCGTAAGTTA, the PBM binding z-score amounted to 1.68.
For the sequence TCTCGGAGGACACGAAGGTCAGAACTTTCCAGAG, the PBM binding z-score amounted to 1.26.
With TCCGACAGGTGAAGGTAACTCAGGTACGCAGTCG, the PBM binding z-score is 0.258.
For GCTTGTAGATCATGGTTAAGAAAGACTAAGCTAA, the PBM binding z-score was 0.0641.
In turn, CCGACTGGGGCAGGGTTACCATAACGCACAGCCA yielded a PBM binding z-score of -1.08.
Take GCTTGTAGATCAAGGGTAAGAAAGACTAAGCTAA: the PBM binding z-score is -0.509.
In turn, TTACCAAGGTGAGCTGAGGTCGTTGAACCAACTC showed a PBM binding z-score of -0.0646.
In turn, CTACCAAGGTGAACAAGGGCGTTGATTACTATTC registered a PBM binding z-score of 0.764.
With TATAGTTGGTCAAAGGTCACACACTCGAAATGCG, the PBM binding z-score is 0.941.
On to CAAACTAGGTTAAAGGTCAAAGTCGAGCCAACCA, for which the PBM binding z-score came out at 2.13.
In the case of AGAACGAGGGCACGCTGAGTTCATAGCAGAGTAG, the PBM binding z-score was 3.17.
